Screening data deposited in PubChem by National Center for Advancing Translational Sciences (NCATS).
PTHR1 ag: agonists of human PTHR1 parathyroid hormone receptor. 410,000 compounds, 0.075% hits. HEK293 GP2 PTHR1 cells, GloSensor cAMP luminescence, 1 h. Q03431. Potency, µM (series often up to 115 µM), without a hit: at the highest dose activation, usual class: activators; note: nearly all actives have a fitted effect of over 55% in size
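HEK-293-derived GP2 cells expressing PTHR1 and a GloSensor cAMP reporter, 3,000/well, plated overnight, given luciferin plus IBMX (each 0.5 mM as added) for 1 h at 37 °C, then compound for 1 h at 37 °C. Luminescence was read after 15 min at room temperature.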
GLP-1R agonist: activates the human GLP-1 receptor; HEK293 GLP-1R CRE-luciferase, luminescence, 4-6 h; cells express a hypersensitive GLP-1R form; Potency, µM (titrated, usually from 45.6 µM), inactives show at the highest dose activation, actives largely listed as activators; 380,000 compounds, 0.007% hits; AID 624172; note: % of control where 0% means no effect
Target sequence (P43220 whole entry, looked up): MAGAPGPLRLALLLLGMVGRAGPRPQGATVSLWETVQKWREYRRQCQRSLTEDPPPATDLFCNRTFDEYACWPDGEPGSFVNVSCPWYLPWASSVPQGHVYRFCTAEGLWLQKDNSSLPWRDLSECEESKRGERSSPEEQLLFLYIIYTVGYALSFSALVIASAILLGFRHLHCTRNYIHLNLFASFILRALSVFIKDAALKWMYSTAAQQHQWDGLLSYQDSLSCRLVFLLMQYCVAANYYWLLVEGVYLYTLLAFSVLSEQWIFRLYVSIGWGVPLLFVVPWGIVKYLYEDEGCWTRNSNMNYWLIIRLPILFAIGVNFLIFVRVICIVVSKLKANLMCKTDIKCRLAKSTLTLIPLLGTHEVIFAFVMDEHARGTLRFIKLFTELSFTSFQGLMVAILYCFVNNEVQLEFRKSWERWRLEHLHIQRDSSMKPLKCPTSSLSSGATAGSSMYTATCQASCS
GLP-1R inv ag: inverse agonists of human GLP-1 receptor. P43220. HEK293 GLP-1R CRE-luciferase, luminescence, 24 h; GLP-1R form is constitutively active. Potency, µM (highest dose often 38.3 µM), for the others: at the highest dose activity change, negative = inhibition, usual class: inhibitors. 410,000 compounds, 1.6% hits. AID 624417; note: % is set by controls: 0 for no effect and ±100 for the full control effect; nearly all actives have a fitted effect of over 55% in size
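Readout was luciferase luminescence, measured 12 min after detection reagent at room temperature. Beforehand, GLP-1R reporter HEK293 cells had sat 12 h, then received compounds for 24 hr at 37 deg C.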
HEK293 tox: cytotoxicity counter-screen for GLP-1 receptor inverse agonists | HEK293 cAMP-luciferase reporter cells, luminescence, 24 h | Potency, µM (series often up to 38.3 µM), without a hit: top-dose activity change, negative = inhibition, most hits filed as inhibitors | 410,000 compounds, 0.13% hits;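 note: loss of luciferase light is scored as toxicity; % is set by controls: 0 for no effect and ±100 for the full control effect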
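MLSMR compounds, 24 hr on cells at 37 deg C/5% CO2; luminescence after luciferase reagent (12 min RT). Inhibition counted as the undesired cytotoxic outcome.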
The depositor's hits bear a star; [ ] = another dose, or the depositor's remark. A selection: hits, their analogues and other compounds. The true share with any hit is near 1.7%. Calls come from the whole dose curve; as a rule, active = well fitted curve in the direction sought with a large enough effect; inconclusive = small, poorly fitted or top-dose-only effect, or another doubt; inactive = no such curve, though single readings can be large; an effect the other way counts as inactive or inconclusive. Potency is the fitted concentration of half-maximal effect.

O=C(OCC(F)(F)F)c1cccc(COc2ccc3ccccc3c2)c1 was read as PTHR1 ag -13.8%, GLP-1R agonist -28.5%, GLP-1R inv ag 2.24µM* and HEK293 tox 0.8%.
`CC(C(=O)OCC(=O)c1ccc(Br)cc1)N1C(=O)C2C3C=CC(C3)C2C1=O` (configuration not stated) gave PTHR1 ag -18.2%, GLP-1R agonist 4.8%, GLP-1R inv ag -23.0% and HEK293 tox 1.9%.
C=CCNC(=O)c1c(CSc2ccc(Cl)cc2)noc1C(=O)NCc1ccccc1 was read as PTHR1 ag -4.1%, GLP-1R agonist 1.9%, GLP-1R inv ag 7.94µM* and HEK293 tox 2.5%.
For CC1CCN(C(=O)CN2CCSc3ccc(S(=O)(=O)N(C)C)cc32)CC1 the results were PTHR1 ag inactive, GLP-1R agonist 7.7%, GLP-1R inv ag 13.5% and HEK293 tox -2.2%.
CCOC(=O)c1sc(C(=O)OCC)c(OCCO)c1OCCO was read as PTHR1 ag inactive, GLP-1R agonist 14.0%, GLP-1R inv ag -2.8% and HEK293 tox 0.3%.
Screening O=C1N[C@@H](Cc2c[nH]c3ccccc23)COC(=O)[C@@H](Cc2ccc(F)cc2)C/C=C\C[C@H]1CC(=O)N(CCO)Cc1ccccc1 returned PTHR1 ag -0.6%, GLP-1R agonist -5.9%, GLP-1R inv ag 8.91µM* and HEK293 tox inconclusive.
Screening O=C(CSc1ccccc1)N1CCc2c([nH]c3ccccc23)C1c1ccc(Cl)cc1 (configuration not stated) returned PTHR1 ag inactive, GLP-1R inv ag 5.01µM* and HEK293 tox 0.9%.
`Cc1cc(N2CCN(C)CC2)nc(-c2ccccc2O)n1` gave PTHR1 ag inactive, GLP-1R agonist 15.0%, GLP-1R inv ag 3.98µM* and HEK293 tox 0.0%.
For COc1ccc(C2C(C#N)=C(N)N(N(C)C)C3=C2C(=O)CC(C)(C)C3)cc1OC (configuration not stated) the results were PTHR1 ag inactive, GLP-1R agonist 7.7%, GLP-1R inv ag 22.5% and HEK293 tox -0.3%.
CCN(CC)CCCC(C)Nc1nccc2c(Cl)cccc12 (configuration not stated) was read as PTHR1 ag -6.8%, GLP-1R agonist -4.7%, GLP-1R inv ag 4.47µM* and HEK293 tox inconclusive.
`Cc1ccc([C@@H]2CC=C(C(=O)O)[C@H](c3ccc(Cl)cc3)N2S(=O)(=O)c2ccc(C)cc2)cc1` gave PTHR1 ag -86.0%, GLP-1R agonist -5.5%, GLP-1R inv ag inconclusive and HEK293 tox -12.6%.
Cc1ccccc1CN(C)C(=O)COC(=O)c1ccc2[nH]c(C)c(C)c2c1 was read as PTHR1 ag -0.1%, GLP-1R agonist 2.2%, GLP-1R inv ag 8.91µM* and HEK293 tox -28.9%.
Screening CCN(CC)CCNC(=S)Nc1ccc2nc(N3CCN(CC)CC3)cc(C)c2c1 returned PTHR1 ag -7.3%, GLP-1R agonist 5.6%, GLP-1R inv ag 2.51µM* and HEK293 tox inconclusive.
For CCCCCCCCC[n+]1cccc2c3ccccc3ccc21 the results were PTHR1 ag -88.9%[57.5 µM], GLP-1R agonist -12.7%, GLP-1R inv ag 10µM* and HEK293 tox inconclusive.
Screening Cc1ccccc1NC(=O)N1CCC(CN2CCCC2)CC1 returned PTHR1 ag 3.6%, GLP-1R inv ag 2.9% and HEK293 tox 0.9%.
For Cc1cc(Cl)ccc1OCC(=O)N1CCCN(C(=O)COc2ccc(Cl)cc2C)CC1 the results were PTHR1 ag -32.6%, GLP-1R agonist -15.8%, GLP-1R inv ag inconclusive and HEK293 tox -23.8%.
For CCCCN(CCCNC(=O)c1ccc(Sc2ccc(Cl)cc2)c(NC(C)=O)c1)c1ccccc1 the results were PTHR1 ag inactive, GLP-1R inv ag inconclusive and HEK293 tox -4.0%.
CNC(=S)N/N=C(\C)c1ccc(C)c(C)c1 was read as PTHR1 ag inactive, GLP-1R agonist 11.6%, GLP-1R inv ag 3.55µM* and HEK293 tox inconclusive.
Cc1c(C(=O)N(Cc2ccc(N(C)C)cc2)CC2CCCO2)oc2ccc(Cl)cc12 (configuration not stated) was read as PTHR1 ag -14.7%, GLP-1R inv ag 20.8% and HEK293 tox 8.3%.
